A short description of test [1]: qHTS assay to identify small molecule antagonists of the thyroid receptor (TR) signaling pathway - cell viability counter screen (AID 743064). Also: nearly all actives have a fitted effect of over 50% in size. Also: potency is read from the fitted curve at half-maximal effect. In a few lines:
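GH3.TRE-Luc rat pituitary cells carrying a TRE-luciferase reporter were treated with compound plus 1 nM T3 (final) for 23.5 h at 37 °C. Viability was then read in the same wells by CellTiter-Fluor fluorescence after a further 30 min.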

Test [2] has as its system thyroid hormone receptor (rat, GH3 cells). In words: qHTS assay to identify small molecule agonists of the thyroid receptor (TR) signaling pathway (AID 743066; calls by dose curve).
The nature of test [3]: qHTS assay to identify small molecule antagonists of the estrogen receptor alpha (ER-alpha) signaling pathway - cell viability counter screen (AID 743074; calls by dose curve; also: nearly all actives have a fitted effect of over 45% in size).
The nature of test [4]: qHTS assay to identify small molecule antagonists of the estrogen receptor alpha (ER-alpha) signaling pathway using the BG1 cell line - cell viability counter screen (AID 743081).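 Also: compound given together with 17beta-estradiol as the ER stimulus; series mostly up to about 70 µM; nearly all actives have a fitted effect of over 45% in size.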
In the next test the target is Aromatase (Homo sapiens) (UniProt P11511). In words: qHTS assay to identify aromatase inhibitors (AID 743083). Also: series mostly up to about 70 µM; nearly all actives have a fitted effect of over 55% in size. On the technique in general: In qHTS, concentration-response curves come from the screen itself.
Chain of Aromatase (Homo sapiens) (P11511 whole entry, looked up): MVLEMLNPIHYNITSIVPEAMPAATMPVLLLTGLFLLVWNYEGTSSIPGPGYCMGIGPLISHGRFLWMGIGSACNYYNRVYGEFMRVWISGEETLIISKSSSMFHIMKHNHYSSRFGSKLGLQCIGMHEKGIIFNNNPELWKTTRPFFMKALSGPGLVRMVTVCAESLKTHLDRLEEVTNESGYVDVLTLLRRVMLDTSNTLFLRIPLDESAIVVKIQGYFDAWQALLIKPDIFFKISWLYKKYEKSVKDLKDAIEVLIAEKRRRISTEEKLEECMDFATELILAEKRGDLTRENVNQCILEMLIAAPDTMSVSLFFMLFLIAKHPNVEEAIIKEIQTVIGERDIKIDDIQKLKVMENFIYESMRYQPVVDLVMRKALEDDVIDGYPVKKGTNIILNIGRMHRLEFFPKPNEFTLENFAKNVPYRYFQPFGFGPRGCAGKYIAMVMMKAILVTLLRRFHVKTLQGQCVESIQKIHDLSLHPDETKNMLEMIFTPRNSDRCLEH
The nature of test [5]: qHTS assay to identify aromatase inhibitors - cell viability counter screen (AID 743084).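 Also: cells stimulated with testosterone during compound exposure; nearly all actives have a fitted effect of over 55% in size.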
For test [6], the target named is Aryl hydrocarbon receptor (Homo sapiens) (UniProt P35869). Nature of the test: qHTS assay to identify small molecule that activate the aryl hydrocarbon receptor (AhR) signaling pathway (AID 743085). Also: nearly all actives have a fitted effect of over 15% in size. Also: potency is read from the fitted curve at half-maximal effect.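 As to activation: HG2L7.5c1 human HepG2 liver cells with stably integrated DRE-driven firefly reporter; series mostly up to about 70 µM.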 The method, boiled down:
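HepG2 cells (HG2L7.5c1) stably carrying a firefly luciferase reporter driven by 20 dioxin responsive elements were exposed to compound for 24 h at 37C after a 5 h settling period; luminescence rise (ONE-Glo) indicated activation.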

Test [7] in a line: qHTS assay to identify small molecule that activate the aryl hydrocarbon receptor (AhR) signaling pathway - cell viability counter screen (AID 743086). Also: series mostly up to about 70 µM; nearly all actives have a fitted effect of over 45% in size. In a few lines: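 Cytotoxicity counter screen: CellTiter-Fluor signal (30 min, 37 C) in 4000 HepG2 cells/well carrying the DRE-luciferase reporter, following 24 h compound exposure at 37 C.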
Test [8] addresses Peroxisome proliferator-activated receptor gamma (Homo sapiens) (UniProt P37231). In words: qHTS assay to identify small molecule agonists of the peroxisome proliferator-activated receptor gamma (PPARg) signaling pathway (AID 743094; active = well fitted activation curve with a large enough effect in the signal ratio in the repeat runs, not every such curve was filed as active; the % refers to the signal ratio). In a few lines: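 Cells from the PPARg UAS-bla HEK293H line are plated and incubated 5 h at 37C. Compounds in DMSO are pinned in and left 17 h at 37C. LiveBLAzer B/G substrate is then added for 1 h at room temperature before fluorescence is measured.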

The target is the same in test [9]. Nature of the test: qHTS assay to identify small molecule antagonists of the peroxisome proliferator-activated receptor gamma (PPARg) signaling pathway (AID 743191; calls by dose curve; also: series mostly up to about 63 µM; nearly all actives have a fitted effect of over 30% in size). The method, boiled down: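 Beta-lactamase reporter under UAS control in HEK293H PPARg-bla cells; compound treatment 17 h at 37C. Read-out: fluorescence intensity after 1 h room-temperature incubation with LiveBLAzer B/G FRET substrate.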

Test [10] in a line: qHTS assay to identify small molecule antagonists of the peroxisome proliferator-activated receptor gamma (PPARg) signaling pathway - cell viability counter screen (AID 743194). Also: nearly all actives have a fitted effect of over 55% in size. The method, boiled down: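 Viability was measured as CellTiter-Glo luminescence in GeneBLAzer PPARg UAS-bla HEK293H cells. These cells had been exposed 17 h at 37 C to compounds together with rosiglitazone at 50 nM final, with the beta-lactamase readout taken in the same wells.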

A short description of test [11]: qHTS assay for small molecule agonists of the antioxidant response element (ARE) signaling pathway (AID 743202; active = well fitted activation curve with a large enough effect in the signal ratio in the repeat runs, not every such curve was filed as active; the % refers to the signal ratio). The method, boiled down:
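Beta-lactamase reporter activity, read as fluorescence intensity, reflects ARE/Nrf2 pathway induction in HepG2 cells after 16 h compound exposure at 37 C; substrate loading was 2 h at room temperature.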

Test [12] is described as follows: qHTS assay for small molecule agonists of the antioxidant response element (ARE) signaling pathway - cell viability counter screen (AID 743203; calls by dose curve; also: nearly all actives have a fitted effect of over 55% in size). In a few lines:
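Cytotoxicity was tested in parallel with the ARE reporter screen. ARE-bla HepG2 cells were exposed to compounds for 16 hrs, and viability was taken from CellTiter-Glo luminescence.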

Test [13] in a line: qHTS assay for small molecule activators of the heat shock response signaling pathway - cell viability counter screen (AID 743209). Also: nearly all actives have a fitted effect of over 50% in size. The method, boiled down: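 Cytotoxicity counter screen run in parallel with the HSE beta-lactamase reporter, using the same wells. HeLa HSE-bla cells received compound for 5 h at 37 C; ATP-based CellTiter-Glo luminescence was measured after 30 min at room temperature.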

A short description of test [14]: qHTS assay for small molecule activators of the heat shock response signaling pathway (AID 743210; active = well fitted activation curve with a large enough effect in the signal ratio in the repeat runs, with a control signal flat, not every such curve was filed as active; the % refers to the signal ratio;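 also: HeLa cells with beta-lactamase reporter driven by heat shock elements; series mostly up to about 63 µM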). The method, boiled down: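 Fluorescence from a cleaved B/G FRET substrate (2.5 h, room temp) reports HSE-driven beta-lactamase in HeLa cells treated 5 h at 37 C with DMSO-dissolved compounds.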
For test [15], the target named is Estrogen receptor (Homo sapiens) (UniProt P03372). Nature of the test: qHTS assay to identify small molecule antagonists of the estrogen receptor alpha (ER-alpha) signaling pathway (AID 743069; active = well fitted curve in the direction sought with a large enough effect in the signal ratio in the repeat runs, not every such curve was filed as active; the % refers to the signal ratio). In a few lines: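 Fluorescence intensity from a beta-lactamase FRET substrate served as the read-out. Cells: HEK293 with stably integrated ER-alpha-UAS-bla reporter. Agonist 17beta-estradiol was co-added with compounds; incubation 18 hr at 37C, substrate 2 hr at room temperature.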
Chain of Estrogen receptor (Homo sapiens) (P03372 whole entry, looked up): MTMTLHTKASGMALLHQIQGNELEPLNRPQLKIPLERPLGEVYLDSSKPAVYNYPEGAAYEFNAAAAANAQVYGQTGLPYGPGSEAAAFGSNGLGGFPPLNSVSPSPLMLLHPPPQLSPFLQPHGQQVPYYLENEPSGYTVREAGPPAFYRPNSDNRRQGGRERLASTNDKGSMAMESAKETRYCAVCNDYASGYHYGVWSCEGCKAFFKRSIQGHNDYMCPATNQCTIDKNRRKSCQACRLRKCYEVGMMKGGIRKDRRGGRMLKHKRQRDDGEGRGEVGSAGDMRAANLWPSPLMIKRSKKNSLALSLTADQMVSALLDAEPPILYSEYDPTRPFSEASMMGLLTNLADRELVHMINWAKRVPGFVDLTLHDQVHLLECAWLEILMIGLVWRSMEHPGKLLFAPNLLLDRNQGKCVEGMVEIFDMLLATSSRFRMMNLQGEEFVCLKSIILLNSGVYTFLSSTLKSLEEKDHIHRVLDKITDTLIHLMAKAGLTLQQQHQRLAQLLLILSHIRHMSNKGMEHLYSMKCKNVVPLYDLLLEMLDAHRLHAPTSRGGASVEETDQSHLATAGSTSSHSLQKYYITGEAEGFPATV

Test [16] has the same target. In words: qHTS assay to identify small molecule agonists of the estrogen receptor alpha (ER-alpha) signaling pathway (AID 743075; calls by dose curve).
Test [17] can be described thus: qHTS assay to identify small molecule antagonists of the estrogen receptor alpha (ER-alpha) signaling pathway using the BG1 cell line (AID 743080; calls by dose curve;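 also: BG1 cells stimulated with 17beta-estradiol alongside compound; series mostly up to about 70 µM; nearly all actives have a fitted effect of over 25% in size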). The method, boiled down:
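Luminescence from a 4×ERE-luciferase reporter in BG1-Luc-4E2 cells served as read-out. Cells, pre-cultured 5 days in stripped-serum phenol-red-free medium, were exposed to compound with 17beta-estradiol co-stimulation for 21.5 h at 37 C.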

Test [18] can be described thus: qHTS assay to identify small molecule antagonists of the thyroid receptor (TR) signaling pathway (AID 743065). In a few lines:
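Antagonism measured as loss of luciferase signal in GH3 cells stably carrying a TRE-luciferase reporter, co-treated with compound and T3 (1 nM final) for 23.5 h at 37 C. Viability was read in the same well by CellTiter-Fluor.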

The target of test [19] is Estrogen receptor (Homo sapiens) (UniProt P03372). In words: qHTS assay to identify small molecule agonists of the estrogen receptor alpha (ER-alpha) signaling pathway using the BG1 cell line (AID 743079). Also: nearly all actives have a fitted effect of over 20% in size. Also: potency is read from the fitted curve at half-maximal effect.

The results in this text go back to PubChem BioAssay (Tox21).

Inconclusive results are not listed. Activity calls are given as the source filed them. Unless noted, calls follow the shape of the dose curve; as a rule, active = well fitted curve in the direction sought with a large enough effect in the repeat runs; inconclusive = weak or mixed curves; inactive = no such curve, though single readings can be large; an effect the other way counts as inactive or inconclusive.

Chain of Aryl hydrocarbon receptor (Homo sapiens) (P35869 whole entry, looked up): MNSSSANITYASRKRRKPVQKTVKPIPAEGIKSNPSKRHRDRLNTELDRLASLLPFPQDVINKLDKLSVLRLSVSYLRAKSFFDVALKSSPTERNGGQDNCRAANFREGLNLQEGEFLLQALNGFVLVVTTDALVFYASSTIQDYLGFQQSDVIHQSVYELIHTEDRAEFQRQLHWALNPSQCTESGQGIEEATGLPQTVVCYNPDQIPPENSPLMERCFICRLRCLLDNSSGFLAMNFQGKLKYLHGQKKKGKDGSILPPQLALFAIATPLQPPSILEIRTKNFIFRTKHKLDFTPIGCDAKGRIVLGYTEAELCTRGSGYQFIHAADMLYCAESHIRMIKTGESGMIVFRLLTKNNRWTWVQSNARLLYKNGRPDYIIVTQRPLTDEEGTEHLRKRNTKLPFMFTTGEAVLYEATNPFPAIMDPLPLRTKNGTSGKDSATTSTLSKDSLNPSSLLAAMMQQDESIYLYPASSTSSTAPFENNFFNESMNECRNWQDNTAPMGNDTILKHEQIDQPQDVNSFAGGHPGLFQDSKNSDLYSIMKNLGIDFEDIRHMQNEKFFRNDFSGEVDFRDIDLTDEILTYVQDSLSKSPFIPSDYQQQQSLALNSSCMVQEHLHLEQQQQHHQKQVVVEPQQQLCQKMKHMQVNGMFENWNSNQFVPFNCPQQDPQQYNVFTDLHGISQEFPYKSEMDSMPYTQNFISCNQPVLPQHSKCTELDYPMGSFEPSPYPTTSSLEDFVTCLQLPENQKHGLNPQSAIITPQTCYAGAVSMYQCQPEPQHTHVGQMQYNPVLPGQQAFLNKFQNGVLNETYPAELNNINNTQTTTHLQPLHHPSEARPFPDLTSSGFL
Chain of Peroxisome proliferator-activated receptor gamma (Homo sapiens) (P37231 whole entry, looked up): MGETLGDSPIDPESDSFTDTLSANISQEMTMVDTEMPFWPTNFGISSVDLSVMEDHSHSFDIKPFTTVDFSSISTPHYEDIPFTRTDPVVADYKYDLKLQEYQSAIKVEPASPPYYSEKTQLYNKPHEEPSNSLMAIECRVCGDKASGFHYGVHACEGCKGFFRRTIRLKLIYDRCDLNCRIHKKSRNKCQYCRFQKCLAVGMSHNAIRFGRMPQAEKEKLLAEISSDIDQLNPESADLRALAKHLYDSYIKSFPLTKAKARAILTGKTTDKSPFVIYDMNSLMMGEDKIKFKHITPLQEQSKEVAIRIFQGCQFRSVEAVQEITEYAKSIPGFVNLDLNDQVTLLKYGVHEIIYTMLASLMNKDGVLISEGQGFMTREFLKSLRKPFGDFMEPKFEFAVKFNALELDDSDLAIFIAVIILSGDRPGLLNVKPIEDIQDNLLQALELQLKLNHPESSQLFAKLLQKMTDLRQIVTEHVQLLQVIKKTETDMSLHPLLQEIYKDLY

As to `OCC1(CO)COCOC1`, the Potency entry in test [1], in [4], in [5], in test [6], in test [7] and in [8] was “inactive” in each case. The Potency result in test [11] and in test [13] was “inactive” each time. Further, the compound was called inactive (in test [2]; in [3]; in the test with Aromatase (Homo sapiens); in test [9]; in [10]; in test [12]).

As for `CC(=O)O[C@@H]1CC2CCC1(C)C2(C)C` (stereo partly drawn), the Potency entry in test [1], in test [4], in test [5], in [6], in test [7] and in [8] was “inactive” in each case. Further, the Potency result in [11] and in test [13] was “inactive” in each case. In addition, the call (in [3]; with Aromatase (Homo sapiens); in test [10]; in [12]; in [14]) was inactive.

On to `C=C(C)[C@@H]1CC=C(C)CC1`, for which the Potency entry in [1], in test [16], in test [4], in [5], in [6] and in test [7] was “inactive” each time. For the same compound, the Potency entry in test [13] is “inactive”. Moreover, the outcome (in test [15]; in test [3]; in test [17]; in the test with Aromatase (Homo sapiens); in test [12]; in test [14]) was inactive.

`c1ccc2cnccc2c1`: the Potency entry in test [18], in [16], in test [19], in test [4], in [5] and in test [6] was “inactive” in each case. In addition, the Potency entry in test [7], in test [8] and in test [13] was “inactive” in each case. For the same compound, the compound was classed as inactive (in [2]; in [15]; in test [3]; in test [17]; with Aromatase (Homo sapiens); in [9]). Also, the outcome in [10], in test [12] and in test [14] was inactive.

For `CC(CO)(CO)CO`, the Potency entry in test [1], in test [16], in test [4], in test [5], in test [6] and in test [7] was “inactive” each time. Besides, the Potency entry in [8], in test [11] and in [13] was “inactive” each time. For the same compound, the compound was classed as inactive (in test [2]; in test [15]; in test [3]; with Aromatase (Homo sapiens); in test [10]; in [12]). In addition, the compound was classed as inactive in [14].

For the compound `C=CCN1C[C@H](C(=O)N(CCCN(C)C)C(=O)NCC)C[C@@H]2c3cccc4[nH]cc(c34)C[C@H]21`, the Potency in [1] was 3.76 µM (active). Moreover, the compound was called inactive (in [15]; in test [3]; in test [17]; in the test with Aromatase (Homo sapiens); in [9]; in test [10]). Further, in [12], the call was inactive. For the same compound, the Potency entry in [16], in test [19], in [5], in test [6], in test [7] and in [8] was “inactive” in each case. Also, the Potency entry in test [11] and in [13] was “inactive” throughout.

For the compound `ONc1ccccc1`, the Potency result in [1], in test [16], in test [4], in [5], in [7] and in test [8] was “inactive” in each case. Moreover, in test [13], the Potency result is “inactive”. The compound was classed as inactive (in test [2]; in [15]; in test [3]; with Aromatase (Homo sapiens); in test [10]; in [12]). Further, the Potency in test [19] and in [6] was 60.5 µM (active) each time.

With `C=CCCCCCCCC`, the Potency result in test [1], in [4], in test [5], in test [6], in [7] and in test [8] was “inactive” each time. Also, the Potency result in test [11] and in test [13] was “inactive” throughout. Moreover, the outcome (in test [2]; in test [3]; with Aromatase (Homo sapiens); in test [10]; in test [12]; in test [14]) was inactive.

As to `O=NN(CCCl)C(=O)NC1CCCCC1`, the Potency result in [1], in test [4], in [5], in test [6], in test [7] and in test [8] was “inactive” in each case. Further, the Potency result in test [11] and in test [13] was “inactive” each time. For the same compound, the outcome (in test [2]; in test [3]; in the test with Aromatase (Homo sapiens); in test [10]; in test [12]; in test [14]) was inactive.
